Data: PubChem BioAssay (EPA / NIEHS)
Inconclusive results are not listed. The source made the active and inactive calls. The calls were made as follows, unless noted: active = hit-call score of the fitted dose curve at least 0.9, where 1 is the maximum; inconclusive = response in the unintended direction; inactive = score below 0.9.

How the values were obtained:
[1] = molecular target: human RAR-related Orphan Receptor gamma (RORg), RORC (gene 6097) (UniProt P51449); assay: ATG_RORg_TRANS: Attagene TRANS-FACTORIAL HepG2 Assay for human RAR-related Orphan Receptor gamma (RORg) (AID 2283011)
Chain of human RAR-related Orphan Receptor gamma (RORg), RORC (gene 6097) (P51449 whole entry, looked up, the tested form may be a part): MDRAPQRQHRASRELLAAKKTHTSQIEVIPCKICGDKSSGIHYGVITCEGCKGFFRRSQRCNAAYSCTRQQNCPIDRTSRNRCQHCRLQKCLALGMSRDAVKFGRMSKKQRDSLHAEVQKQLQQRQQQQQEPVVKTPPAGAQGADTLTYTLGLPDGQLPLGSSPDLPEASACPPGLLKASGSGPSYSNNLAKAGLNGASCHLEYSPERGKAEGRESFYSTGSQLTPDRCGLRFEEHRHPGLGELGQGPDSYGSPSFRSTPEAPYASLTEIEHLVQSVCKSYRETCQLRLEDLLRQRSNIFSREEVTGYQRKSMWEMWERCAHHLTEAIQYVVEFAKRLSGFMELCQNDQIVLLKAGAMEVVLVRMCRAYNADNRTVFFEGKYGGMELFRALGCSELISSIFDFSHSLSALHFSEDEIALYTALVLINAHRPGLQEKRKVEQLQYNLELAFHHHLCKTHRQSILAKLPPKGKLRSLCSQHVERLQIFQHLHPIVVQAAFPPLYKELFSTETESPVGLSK
In short: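 Reporter transcripts from a transfected RORg-GAL4 chimera in HepG2 cells were quantified 24 h after dosing by RT-PCR, 6-FAM labelling, HpaI digestion and capillary electrophoresis; increases over DMSO baseline were fitted.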

[2] = molecular target: Retinoic acid receptor RXR-alpha (Homo sapiens) (UniProt P19793); assay: ATG_RXRa_TRANS: Attagene TRANS-FACTORIAL HepG2 Assay for human Retinoid X Receptor alpha (RXRa) (AID 2283012)
Chain of Retinoic acid receptor RXR-alpha (Homo sapiens) (P19793 whole entry, looked up, the tested form may be a part): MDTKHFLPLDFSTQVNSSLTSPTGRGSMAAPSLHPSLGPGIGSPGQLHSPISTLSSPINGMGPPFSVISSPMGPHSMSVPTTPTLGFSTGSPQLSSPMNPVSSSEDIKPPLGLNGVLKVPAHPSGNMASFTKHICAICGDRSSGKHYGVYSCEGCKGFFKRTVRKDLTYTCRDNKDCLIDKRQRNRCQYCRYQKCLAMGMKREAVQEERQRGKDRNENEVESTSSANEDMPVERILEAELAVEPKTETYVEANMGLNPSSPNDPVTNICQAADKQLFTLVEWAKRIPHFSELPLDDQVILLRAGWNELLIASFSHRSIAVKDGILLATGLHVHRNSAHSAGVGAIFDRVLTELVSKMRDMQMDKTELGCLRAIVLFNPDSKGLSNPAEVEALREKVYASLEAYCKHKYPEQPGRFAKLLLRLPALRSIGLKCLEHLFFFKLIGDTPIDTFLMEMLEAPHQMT
In short: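 TRANS format reporting activity of exogenous RXRa-Gal4 chimera in transiently transfected HepG2, 24 h exposure. Reporter transcripts quantified by RT-PCR with capillary electrophoresis, with gain of signal scored relative to DMSO.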

[3] = molecular target: human Retinoid X Receptor beta (RXRb), RXRB (gene 6257) (UniProt P28702); assay: ATG_RXRb_TRANS: Attagene TRANS-FACTORIAL HepG2 Assay for human Retinoid X Receptor beta (RXRb) (AID 2283013)
Chain of human Retinoid X Receptor beta (RXRb), RXRB (gene 6257) (P28702 whole entry, looked up, the tested form may be a part): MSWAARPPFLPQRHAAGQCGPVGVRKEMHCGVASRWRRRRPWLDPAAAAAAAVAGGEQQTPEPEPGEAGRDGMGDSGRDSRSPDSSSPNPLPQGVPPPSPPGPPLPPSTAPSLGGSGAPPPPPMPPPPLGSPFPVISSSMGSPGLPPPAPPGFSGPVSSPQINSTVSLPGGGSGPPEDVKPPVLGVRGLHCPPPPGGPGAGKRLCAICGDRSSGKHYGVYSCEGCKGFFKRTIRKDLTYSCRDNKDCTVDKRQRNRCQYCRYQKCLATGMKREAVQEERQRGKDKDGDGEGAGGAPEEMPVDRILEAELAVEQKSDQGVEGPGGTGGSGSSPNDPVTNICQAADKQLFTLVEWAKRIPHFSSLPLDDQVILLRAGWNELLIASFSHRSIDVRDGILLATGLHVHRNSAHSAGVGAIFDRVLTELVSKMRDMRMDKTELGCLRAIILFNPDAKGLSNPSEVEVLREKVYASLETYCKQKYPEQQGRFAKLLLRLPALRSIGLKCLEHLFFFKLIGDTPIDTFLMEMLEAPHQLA
In short: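 Readout is reporter transcript induction after 24 h dosing. It is measured by RT-PCR of total RNA followed by fluorescent capillary electrophoresis. HepG2 liver cells carry transfected multiple reporter units driven by an exogenous RXRb-Gal4 fusion; activity is relative to DMSO.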

[4] = molecular target: human Thyroid Receptor alpha (THRa1), THRA (gene 7067) (UniProt P10827); assay: ATG_THRa1_TRANS: Attagene TRANS-FACTORIAL HepG2 Assay for human Thyroid Receptor alpha (THRa1) (AID 2283014)
Chain of human Thyroid Receptor alpha (THRa1), THRA (gene 7067) (P10827 whole entry, looked up, the tested form may be a part): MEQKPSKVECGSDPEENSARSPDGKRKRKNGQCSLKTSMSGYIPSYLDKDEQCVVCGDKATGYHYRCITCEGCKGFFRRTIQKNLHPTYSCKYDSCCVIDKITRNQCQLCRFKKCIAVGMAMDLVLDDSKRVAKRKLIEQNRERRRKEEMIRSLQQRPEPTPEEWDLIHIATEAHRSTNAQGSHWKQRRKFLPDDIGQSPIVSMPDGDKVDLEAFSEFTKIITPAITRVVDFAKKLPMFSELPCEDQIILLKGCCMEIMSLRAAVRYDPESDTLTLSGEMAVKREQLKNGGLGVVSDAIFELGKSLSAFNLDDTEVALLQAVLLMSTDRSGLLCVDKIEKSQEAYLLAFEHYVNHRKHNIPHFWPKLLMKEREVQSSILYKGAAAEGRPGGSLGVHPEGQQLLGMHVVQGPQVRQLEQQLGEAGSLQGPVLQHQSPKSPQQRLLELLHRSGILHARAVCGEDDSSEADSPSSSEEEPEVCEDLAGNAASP
In short: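 Transcripts from GAL4-UAS-driven reporters, measured after 24 h compound exposure by RT-PCR plus capillary electrophoresis of 6-FAM-labeled fragments, were fitted for gain of signal relative to DMSO. Cells: transiently transfected HepG2 expressing NR-Gal4 chimeras.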

[5] = read-out: E-selectin (Homo sapiens) (UniProt P16581); assay: BSK_3C_Eselectin: BioMAP Diversity Plus: 3C Assay for Eselectin Biomarker Activity (AID 2283015; active = hit-call score of the fitted dose curve at least 0.9, where 1 is the maximum; inactive = score below 0.9); conditions: primary human endothelial cells (HUVEC); actives raise or lower the signal
In short: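 E-selectin ELISA readout, fitted bidirectionally relative to DMSO, taken 24 h post-dosing in HUVEC cultures of the 3C system. Overt cytotoxicity tracked with sulforhodamine B staining of parallel wells.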

[6] = read-out: Interleukin-1 alpha (IL1a), IL1A (gene 3552); assay: BSK_BE3C_IL1a: BioMAP Diversity Plus: BE3C Assay for Interleukin-1 alpha (IL1a) Biomarker Activity (AID 2283016; active = hit-call score of the fitted dose curve at least 0.9, where 1 is the maximum; inactive = score below 0.9); conditions: primary human bronchial epithelial cells; actives raise or lower the signal
In short: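 IL-1a measured by ELISA after 24 h treatment of human primary bronchial epithelial cells, with gain or loss of signal fitted versus DMSO. Parallel cultures stained with SRB gauge overt cytotoxicity.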

[7] = read-out: Monocyte Chemoattractant Protein-1 (MCP1), CCL2 (gene 6347); assay: BSK_3C_MCP1: BioMAP Diversity Plus: 3C Assay for Monocyte Chemoattractant Protein-1 (MCP1) Biomarker Activity (AID 2283017; active = hit-call score of the fitted dose curve at least 0.9, where 1 is the maximum; inactive = score below 0.9); conditions: primary human endothelial cells (HUVEC); actives raise or lower the signal
In short: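 MCP-1 was measured by ELISA 24 h after dosing in primary HUVEC 3C cultures and fitted in both directions relative to DMSO; cytotoxicity was checked by SRB total-protein staining in parallel wells.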

[8] = read-out: Monocyte Chemoattractant Protein-1 (MCP1), CCL2 (gene 6347); assay: BSK_4H_MCP1: BioMAP Diversity Plus: 4H Assay for Monocyte Chemoattractant Protein-1 (MCP1) Biomarker Activity (AID 2283018; active = hit-call score of the fitted dose curve at least 0.9, where 1 is the maximum; inactive = score below 0.9); conditions: primary human endothelial cells (HUVEC); actives raise or lower the signal
In short: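 ELISA of MCP-1 (CCL2) 24 h after chemical dosing of HUVEC in the BioMAP 4H system. Gain or loss versus DMSO fitted; parallel SRB staining (560 nm) tracked overt cytotoxicity.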

[9] = read-out: Human Leukocyte Antigen - DR isotype (HLADR), HLA-DRA (gene 3122); assay: BSK_3C_HLADR: BioMAP Diversity Plus: 3C Assay for Human Leukocyte Antigen - DR isotype (HLADR) Biomarker Activity (AID 2283019; active = hit-call score of the fitted dose curve at least 0.9, where 1 is the maximum; inactive = score below 0.9); conditions: primary human endothelial cells (HUVEC); actives raise or lower the signal
In short: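 Bidirectional fitting against DMSO was applied to the HLA-DR ELISA signal from human umbilical vein endothelial cells, 24 h post-dose. Cytotoxicity came from parallel SRB total-protein staining; 3C proliferation was counted by SRB at 48 h.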

[10] = read-out: Interleukin-8 (IL8), CXCL8 (gene 3576); assay: BSK_3C_IL8: BioMAP Diversity Plus: 3C Assay for Interleukin-8 (IL8) Biomarker Activity (AID 2283020; active = hit-call score of the fitted dose curve at least 0.9, where 1 is the maximum; inactive = score below 0.9); conditions: primary human endothelial cells (HUVEC); actives raise or lower the signal
In short: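 IL-8 was measured by ELISA in HUVEC cultures 24 h after chemical dosing, with gain or loss of signal fitted relative to DMSO. Parallel SRB total-protein staining tracked overt cytotoxicity.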

[11] = molecular target: human Vitamin D Receptor (VDR), VDR (gene 7421) (UniProt P11473); assay: ATG_VDR_TRANS: Attagene TRANS-FACTORIAL HepG2 Assay for human Vitamin D Receptor (VDR) (AID 2283022)
Chain of human Vitamin D Receptor (VDR), VDR (gene 7421) (P11473 whole entry, looked up, the tested form may be a part): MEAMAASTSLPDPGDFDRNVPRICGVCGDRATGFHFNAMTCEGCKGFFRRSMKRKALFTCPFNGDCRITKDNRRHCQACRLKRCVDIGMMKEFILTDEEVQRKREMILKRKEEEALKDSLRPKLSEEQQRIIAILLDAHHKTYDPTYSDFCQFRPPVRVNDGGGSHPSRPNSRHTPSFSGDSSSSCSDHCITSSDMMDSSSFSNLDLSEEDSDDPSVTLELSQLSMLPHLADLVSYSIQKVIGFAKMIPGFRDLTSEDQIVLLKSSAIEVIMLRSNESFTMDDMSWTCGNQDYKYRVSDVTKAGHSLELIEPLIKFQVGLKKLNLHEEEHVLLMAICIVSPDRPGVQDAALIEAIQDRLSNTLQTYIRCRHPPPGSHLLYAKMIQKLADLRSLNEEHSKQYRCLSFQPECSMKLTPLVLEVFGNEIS
In short: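 Transactivation by an exogenous VDR-Gal4 chimera in transiently transfected HepG2 cells was measured as reporter transcript level 24 hours after chemical treatment. RT-PCR products were analysed by capillary electrophoresis and fitted in the positive direction relative to DMSO.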

[12] = BSK_3C_SRB: Viability Assessment in the BioMAP Diversity Plus: 3C Assay (AID 2283023; active = hit-call score of the fitted dose curve at least 0.9, where 1 is the maximum; inactive = score below 0.9;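 also: fitted both ways against DMSO so a hit may be signal rise or drop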); conditions: primary human endothelial cells (HUVEC)
In short: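 Cytotoxicity readout in parallel HUVEC 3C cultures: after 24 h compound exposure, cells fixed with 10% TCA, stained with 0.1% SRB and read at 560 nm. Gain or loss relative to DMSO fitted.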

[13] = read-out: Matrix Metallopeptidase 1 (MMP1), MMP1 (gene 4312); assay: BSK_BE3C_MMP1: BioMAP Diversity Plus: BE3C Assay for Matrix Metallopeptidase 1 (MMP1) Biomarker Activity (AID 2283024; active = hit-call score of the fitted dose curve at least 0.9, where 1 is the maximum; inactive = score below 0.9); conditions: primary human bronchial epithelial cells; actives raise or lower the signal
In short: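 ELISA measurement of MMP-1 after 24 h compound exposure of primary human bronchial epithelial cells. Changes in either direction fitted relative to DMSO; parallel SRB staining checked overt cytotoxicity.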

[14] = BSK_3C_Vis: BioMAP Diversity Plus: 3C Assay for Morphology Visualization (AID 2283025; active = hit-call score of the fitted dose curve at least 0.9, where 1 is the maximum; inactive = score below 0.9;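 also: fitted both ways so gain or loss versus DMSO counts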;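 as to AC50: light microscopy image of cell morphology used as background control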); conditions: primary human endothelial cells (HUVEC)
In short: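 Light-microscopy visualization of HUVEC cultures at 24 h post-treatment, with DMSO as baseline for bidirectional fitting.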

[15] = read-out: Pselectin, SELP (gene 6403); assay: BSK_4H_Pselectin: BioMAP Diversity Plus: 4H Assay for Pselectin Biomarker Activity (AID 2283026; active = hit-call score of the fitted dose curve at least 0.9, where 1 is the maximum; inactive = score below 0.9); conditions: primary human endothelial cells (HUVEC); actives raise or lower the signal
In short: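 ELISA of surface P-selectin on HUVEC, 24 h after dosing, with parallel SRB staining (0.1% after 10% TCA fixation, 560 nm) for overt cytotoxicity. Activity fitted in both directions relative to DMSO.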

[16] = BSK_4H_SRB: Viability Assessment in the BioMAP Diversity Plus: 4H Assay (AID 2283027; active = hit-call score of the fitted dose curve at least 0.9, where 1 is the maximum; inactive = score below 0.9;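 also: cells exposed to compound for 24 h before staining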;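 as to AC50: curves fitted both ways versus DMSO so AC50 may be loss or gain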); conditions: primary human endothelial cells (HUVEC)
In short: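 HUVEC, 24 h post-dose; 10% TCA fix, 0.1% SRB stain, A560 nm. Total protein = overt cytotoxicity, parallel to biomarker read. Bidirectional fit vs DMSO baseline.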

[17] = BSK_BE3C_SRB: Viability Assessment in the BioMAP Diversity Plus: BE3C Assay (AID 2283028; active = hit-call score of the fitted dose curve at least 0.9, where 1 is the maximum; inactive = score below 0.9;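 as to AC50: fitted both ways so AC50 may mark signal gain or loss versus DMSO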); conditions: primary human bronchial epithelial cells
In short: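 Cytotoxicity read-out: SRB (0.1%) staining of TCA-fixed (10%) human lung bronchial epithelial cells, absorbance 560 nm, 24 h post-dosing. Curves fitted both directions relative to DMSO.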

[18] = read-out: Thrombomodulin, THBD (gene 7056); assay: BSK_3C_Thrombomodulin: BioMAP Diversity Plus: 3C Assay for Thrombomodulin Biomarker Activity (AID 2283029; active = hit-call score of the fitted dose curve at least 0.9, where 1 is the maximum; inactive = score below 0.9); conditions: primary human endothelial cells (HUVEC); actives raise or lower the signal
In short: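 ELISA measurement of thrombomodulin on HUVEC surface 24 h after chemical dosing; activity fitted in both directions relative to DMSO vehicle.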

[19] = read-out: Urokinase-type plasminogen activator receptor (uPAR), PLAUR (gene 5329); assay: BSK_4H_uPAR: BioMAP Diversity Plus: 4H Assay for Urokinase-type plasminogen activator receptor (uPAR) Biomarker Activity (AID 2283030; active = hit-call score of the fitted dose curve at least 0.9, where 1 is the maximum; inactive = score below 0.9); conditions: primary human endothelial cells (HUVEC); actives raise or lower the signal
In short: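 uPAR level read by ELISA on HUVEC cultures (BioMAP 4H) 24 h post-dosing, analyzed for gain or loss relative to DMSO. Parallel SRB staining assessed overt cytotoxicity.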

[20] = read-out: Monokine induced gamma interferon (MIG), CXCL9 (gene 4283); assay: BSK_3C_MIG: BioMAP Diversity Plus: 3C Assay for Monokine induced gamma interferon (MIG) Biomarker Activity (AID 2283021; active = hit-call score of the fitted dose curve at least 0.9, where 1 is the maximum; inactive = score below 0.9); conditions: primary human endothelial cells (HUVEC); actives raise or lower the signal
In short: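 ELISA measurement of MIG in human umbilical vein endothelial cells 24 h after treatment. Cytotoxicity tracked by SRB staining in parallel cultures; gain or loss of signal fitted relative to DMSO.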

Measured: AC50

Chain of E-selectin (Homo sapiens) (P16581 whole entry, looked up): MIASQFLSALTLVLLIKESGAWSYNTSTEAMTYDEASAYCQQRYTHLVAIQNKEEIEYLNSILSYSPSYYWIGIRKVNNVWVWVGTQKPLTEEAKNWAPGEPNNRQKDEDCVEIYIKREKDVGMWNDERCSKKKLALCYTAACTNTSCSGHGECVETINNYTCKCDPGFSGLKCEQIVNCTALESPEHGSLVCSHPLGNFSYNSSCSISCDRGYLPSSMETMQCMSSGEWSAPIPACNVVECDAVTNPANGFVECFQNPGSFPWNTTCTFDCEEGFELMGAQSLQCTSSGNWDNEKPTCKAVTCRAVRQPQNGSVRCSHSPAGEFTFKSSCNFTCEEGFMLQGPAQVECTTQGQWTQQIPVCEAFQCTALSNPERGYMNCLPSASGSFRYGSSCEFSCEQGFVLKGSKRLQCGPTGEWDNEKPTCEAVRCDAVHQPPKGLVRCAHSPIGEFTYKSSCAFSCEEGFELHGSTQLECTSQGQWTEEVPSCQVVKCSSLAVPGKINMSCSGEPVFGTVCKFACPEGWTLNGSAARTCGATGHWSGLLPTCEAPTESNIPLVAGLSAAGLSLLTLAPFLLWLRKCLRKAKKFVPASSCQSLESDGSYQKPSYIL

O=C(O)c1ccc(O)cc1
inactive: [1] | [2] | [3] | [4]

CCCCCCC(O)CCCCCCCCCCC(=O)O (centres undefined)
active: [3] 22.7 µM
inactive: [1] | [2]

O=C1OC2(c3ccccc31)c1ccc(O)c(Br)c1Oc1c2ccc(O)c1Br
active: [5] 24.7 µM | [6] 9.21 µM | [7] 20 µM | [8] 25.4 µM | [9] 20 µM | [10] 24.4 µM | [14] 37.5 µM | [15] 20 µM | [18] 20 µM | [19] 20 µM
inactive: [1] | [2] | [3] | [4] | [11] | [12] | [13] | [16] | [17]

CC(=O)CC(=O)Nc1ccc(C)cc1C
inactive: [1] | [2]

CCOC(=O)CCc1ccccc1
inactive: [1] | [2] | [3]

CCCCC1(COC(=O)CCC(=O)O)C(=O)N(c2ccccc2)N(c2ccccc2)C1=O
inactive: [1]

CCCCCC(C)=O
inactive: [1] | [2] | [3]

O=C(O)c1cccnc1C(=O)O
inactive: [1] | [2] | [3]

COc1ccccc1[N+](=O)[O-]
inactive: [1] | [2]

CC(C)=CCCC(C)CC(=O)O (centres undefined)
inactive: [1] | [2] | [3]

CC(=O)OCCCc1ccccc1
inactive: [1] | [2] | [3]

CC1=CC[C@@]23C[C@@H]1C(C)(C)[C@@H]2CC[C@H]3C
active: [3] 58.9 µM
inactive: [1] | [2]

C=C(C)C(=O)OCCOC1CC2CC1C1C=CCC21 (centres undefined)
inactive: [1]

CCOc1ccc(NC(=O)CC(C)O)cc1 (centres undefined)
inactive: [1]

CCCC(=O)OCCc1ccccc1
inactive: [1]

CC(=O)c1ccccn1
inactive: [1] | [2] | [3] | [4]

CC1CCC(C(C)C)C(O)C1 (centres undefined)
inactive: [1] | [2]

C=CC(=O)OCCC#N
inactive: [1] | [2] | [3] | [4]

Cc1ncc([N+](=O)[O-])n1CCO
inactive: [1] | [2] | [3]

CC(C)CCCCCCCCCCCCCCC(=O)O
inactive: [1] | [2] | [4]
active: [3] 11.4 µM

C=Cc1ccc(C(C)(C)C)cc1
inactive: [1] | [2] | [3]

OCCc1ccccc1
inactive: [1] | [2] | [3] | [4]

CCCCCCCCCCCCCC(=O)OCC(O)CO (centres undefined)
inactive: [1] | [2] | [3] | [4]

CC(C)OCCO
inactive: [1] | [2]

COC(C)(C)CCO
inactive: [1]

O=[N+]([O-])c1ccc(O)cc1C(F)(F)F
inactive: [1] | [2] | [3] | [4]

COc1cc(C(C)C)ccc1C
inactive: [1] | [2]

Oc1c(Cl)cc(Cl)c(Cl)c1Cc1c(O)c(Cl)cc(Cl)c1Cl
active: [3] 12.7 µM | [4] 0.657 µM | [5] 13 µM | [6] 2.02 µM | [7] 32.6 µM | [8] 1.31 µM | [9] 2.48 µM | [10] 28.2 µM | [13] 2.26 µM | [14] 13.7 µM | [15] 1.05 µM | [16] 6.35 µM | [17] 5.21 µM | [19] 2.26 µM
inactive: [1] | [2] | [11] | [18]

NCc1ccco1
inactive: [1] | [2] | [3]

CC1(C)O[C@@H]2C[C@H]3[C@@H]4CCC5=CC(=O)C=C[C@]5(C)[C@@]4(F)[C@@H](O)C[C@]3(C)[C@]2(C(=O)CO)O1
inactive: [1] | [2] | [3] | [4]

CCOc1ccc(NC(=O)CC(C)=O)cc1
inactive: [1]

C=CCCCCCCCCCC
inactive: [1] | [2] | [3] | [4]

CCO/C=C1\N=C(c2ccccc2)OC1=O
inactive: [1] | [2] | [3]

CCCCCCOC(=O)C(C)C
inactive: [1]

COCCOCCOCCO
inactive: [1] | [2]

CC(Oc1cc(Cl)ccc1Cl)C(=O)O (centres undefined)
inactive: [1]

O=C(O)CCCCCCCCCCCC(=O)O
inactive: [1] | [2]

CN(c1nccc(=O)[nH]1)C1CCN(c2nc3ccccc3n2Cc2ccc(F)cc2)CC1
active: [13] 0.00777 µM | [15] 0.00777 µM
not listed: [12]
inactive: all other assays above

Cc1[nH]c(=O)c(C#N)cc1-c1ccncc1
inactive: [1] | [2] | [4]

CCOC(=O)CC(C)O (centres undefined)
inactive: [1] | [2] | [4] | [11]

C=C(C)[C@@H]1CC=C(C)C(=O)C1
inactive: [1] | [2] | [3] | [4] | [11]
